Measurements published in PubChem BioAssay AID1159580 (chemical genetic matrix, 2015).
The whole screen tested about 5,500 compounds, of which about 2,000 (36%) were called active. Not shown: some 18% with an inconclusive outcome. The list shows a part of the results. Unmarked numbers belong to inactive results. No stated cut-off is given here; in the data, active means normalized growth mostly below about 0.91 (no sharp cut-off); inconclusive means no clear call, values can overlap the other calls; inactive means mostly above about 0.92.

Experiment: chemical genetic growth profiling, strain panel (AID 1159580);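 further: tested at 20 µM; growth read once vehicle control cultures reached saturation at 30 °C; 1 = growth at the plate median or of vehicle wells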
Conditions: S. cerevisiae deletion strains, growth OD

COc1ccc2c(c1)CCC1C2CCC2(C)C1C[C@@H](O)C2O (stereo not given in full)
normalized growth (locus YAL013W, strain DEP1, stronger effect = lower value): 1 | normalized growth (locus YAL021C, strain ccr4, stronger effect = lower value): 0.947 | normalized growth (locus YAL026C, strain drs2, stronger effect = lower value): 0.83 (active) | normalized growth (locus YAL030W, strain snc1, stronger effect = lower value): 1 | normalized growth (locus YBL061C, strain skt5, stronger effect = lower value): 1 | normalized growth (locus YBR009C, strain hhf1, stronger effect = lower value): 0.917 | normalized growth (locus YBR021W, strain FUR4, stronger effect = lower value): 1.08 | normalized growth (locus YBR023C, strain chs3, stronger effect = lower value): 0.988 | normalized growth (locus YBR171W, strain sec66, stronger effect = lower value): 0.983 | normalized growth (locus YBR229C, strain ROT2, stronger effect = lower value): 1.02 | normalized growth (locus YBR231C, strain swc5, stronger effect = lower value): 1.01 | normalized growth (locus YBR279W, strain paf1, stronger effect = lower value): 0.992 | normalized growth (locus YCL011C, strain gbp2, stronger effect = lower value): 0.977 | normalized growth (locus YCL016C, strain dcc1, stronger effect = lower value): 0.949 | normalized growth (locus YCL029C, strain bik1, stronger effect = lower value): 0.993 | normalized growth (locus YCL061C, strain MRC1, stronger effect = lower value): 0.985 | normalized growth (locus YCL069W, strain vba3, stronger effect = lower value): 1 | normalized growth (locus YCR088W, strain abp1, stronger effect = lower value): 0.998 | normalized growth (locus YDL005C, strain med2, stronger effect = lower value): 1.01 | normalized growth (locus YDL035C, strain GPR1, stronger effect = lower value): 0.962 | normalized growth (locus YDL040C, strain nat1, stronger effect = lower value): 0.993 | normalized growth (locus YDL074C, strain BRE1, stronger effect = lower value): 0.95 | normalized growth (locus YDL101C, strain DUN1, stronger effect = lower value): 1.02 | normalized growth (locus YDL134C, strain PPH21, stronger effect = lower value): 0.952 | normalized growth (locus YDL185W, strain tfp1, stronger effect = lower value): 0.992 | normalized growth (locus YDL192W, strain arf1, stronger effect = lower value): 0.997 | normalized growth (locus YDR001C, strain nth1, stronger effect = lower value): 1.01 | normalized growth (locus YDR069C, strain doa4, stronger effect = lower value): 0.992 | normalized growth (locus YDR101C, strain arx1, stronger effect = lower value): 0.987 | normalized growth (locus YDR137W, strain rgp1, stronger effect = lower value): 0.854 | normalized growth (locus YDR150W, strain NUM1, stronger effect = lower value): 1.01 | normalized growth (locus YDR159W, strain sac3, stronger effect = lower value): 0.966 | normalized growth (locus YDR162C, strain NBP2, stronger effect = lower value): 0.978 | normalized growth (locus YDR195W, strain ref2): 1.1 | normalized growth (locus YDR297W, strain sur2, stronger effect = lower value): 1 | normalized growth (locus YDR318W, strain mcm21, stronger effect = lower value): 0.991 | normalized growth (locus YDR334W, strain swr1, stronger effect = lower value): 1 | normalized growth (locus YDR335W, strain msn5, stronger effect = lower value): 0.997 | normalized growth (locus YDR388W, stronger effect = lower value): 0.99 | normalized growth (locus YDR392W, strain spt3, stronger effect = lower value): 0.685 (active) | normalized growth (locus YDR502C, strain sam2, stronger effect = lower value): 0.997 | normalized growth (locus YEL003W, strain gim4, stronger effect = lower value): 0.992 | normalized growth (locus YEL037C, strain rad23, stronger effect = lower value): 1 | normalized growth (locus YEL061C, strain CIN8 (second series), stronger effect = lower value): 1.01 | normalized growth (locus YEL061C, strain CIN8, stronger effect = lower value): 1.01 | normalized growth (locus YER015W, strain faa2, stronger effect = lower value): 0.996 | normalized growth (locus YER016W, strain bim1, stronger effect = lower value): 0.979 | normalized growth (locus YER110C, stronger effect = lower value): 0.983 | normalized growth (locus YER111C, strain swi4, stronger effect = lower value): 0.984 | normalized growth (locus YER155C, strain BEM2 (second series), stronger effect = lower value): 0.715 (active) | normalized growth (locus YER155C, strain BEM2, stronger effect = lower value): 1.02 | normalized growth (locus YER167W, strain BCK2, stronger effect = lower value): 0.999 | normalized growth (locus YFR010W, strain ubp6, stronger effect = lower value): 1 | normalized growth (locus YGL078C, strain dbp3, stronger effect = lower value): 0.997 | normalized growth (locus YGL086W, strain mad1, stronger effect = lower value): 0.991 | normalized growth (locus YGL167C, strain pmr1, stronger effect = lower value): 1 | normalized growth (locus YGL173C, strain kem1, stronger effect = lower value): 0.949 | normalized growth (locus YGL227W, strain vid30, stronger effect = lower value): 1 | normalized growth (locus YGL240W, strain doc1, stronger effect = lower value): 0.944 | normalized growth (locus YGL248W, strain PDE1, stronger effect = lower value): 1 | normalized growth (locus YGL253W, strain hxk2, stronger effect = lower value): 0.903 (active) | normalized growth (locus YGR135W, strain pre9, stronger effect = lower value): 0.961 | normalized growth (locus YGR252W, strain gcn5, stronger effect = lower value): 0.774 | normalized growth (locus YHR013C, strain ard1, stronger effect = lower value): 0.906 | normalized growth (locus YHR027C, strain rpn1, stronger effect = lower value): 1.01 | normalized growth (locus YHR030C, strain SLT2, stronger effect = lower value): 1.01 | normalized growth (locus YHR079C, strain IRE1 (second series), stronger effect = lower value): 0.992 | normalized growth (locus YHR094C, strain hxt1, stronger effect = lower value): 0.992 | normalized growth (locus YHR129C, strain ARP1, stronger effect = lower value): 1.01 | normalized growth (locus YHR142W, strain chs7, stronger effect = lower value): 0.925 | normalized growth (locus YHR200W, strain rpn10, stronger effect = lower value): 0.993 | normalized growth (locus YIL066C, strain RNR3, stronger effect = lower value): 0.98 | normalized growth (locus YIL073C, strain SPO22, stronger effect = lower value): 0.91 | normalized growth (locus YIL125W, strain kgd1, stronger effect = lower value): 1 | normalized growth (locus YIR030C, strain dcg1, stronger effect = lower value): 0.991 | normalized growth (locus YJL092W, strain hpr5, stronger effect = lower value): 0.998 | normalized growth (locus YJL095W, strain BCK1 (second series), stronger effect = lower value): 0.981 | normalized growth (locus YJL095W, strain BCK1, stronger effect = lower value): 0.944 | normalized growth (locus YJL115W, strain asf1, stronger effect = lower value): 0.995 | normalized growth (locus YJL129C, strain trk1, stronger effect = lower value): 0.915 | normalized growth (locus YJL134W, strain LCB3, stronger effect = lower value): 1.02 | normalized growth (locus YJL154C, strain vps35, stronger effect = lower value): 1.02 | normalized growth (locus YJL164C, strain tpk1, stronger effect = lower value): 0.907 (active) | normalized growth (locus YJL168C, strain set2, stronger effect = lower value): 0.994 | normalized growth (locus YJL187C, strain SWE1 (second series), stronger effect = lower value): 1
